Source: PubChem BioAssay (NCI)
This is part of a sample that, as a whole, favours compounds with a hit. Of some 83,000 tested, about 20% had one in any assay.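 Cells were grown in 96-well plates and exposed to the test compound at a single concentration for 48 hours; results are reported as percent growth, with values below 10 considered active.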 Values without a mark were called inactive. Activity calls are given as the source filed them.

How the values were obtained:
Assay in all cases: NCI-60 one-dose screen, 48 h (100 = growth as untreated, 0 = no growth, -100 = all killed)
Conditions in all cases: 10 µM
[1] = test system: RPMI-8226 leukemia
[2] = test system: OVCAR-8 ovarian
[3] = test system: OVCAR-5 ovarian
[4] = test system: OVCAR-4 ovarian
[5] = test system: SK-OV-3 ovarian
[6] = test system: IGROV1 ovarian
[7] = test system: OVCAR-3 ovarian
[8] = test system: HS 578T breast
[9] = test system: NCI/ADR-RES ovarian
[10] = test system: T-47D breast

Row | Compound | growth [1] | growth [2] | growth [3] | growth [4] | growth [5] | growth [6] | growth [7] | growth [8] | growth [9] | growth [10]
1 | O=C(Nc1cccc(-n2cc(-c3ccncc3)c(-c3ccc(O)c(Cl)c3)n2)c1)c1ccc(N2CCOCC2)c(C(F)(F)F)c1 | -18% (active) | 30.7% | 37.8% | 69.3% | 64.2% | 64.8% | 60.4% | 33.5% | 43.1% | 36.4%
2 | CC[C@H]1CCC/C=C/[C@@H]2C[C@H](O)C[C@H]2[C@H](O)/C=C/C(=O)O1 | -3.82% (active) | 0.0361% (active) | 7.93% (active) | 29% | 21.3% | -2.68% (active) | -58.5% (active) | 13.7% | 2.15% (active) | -81.1% (active)
3 | O=C(Nc1ccc(Cl)cc1)N1NC(c2ccc(Cl)cc2)C=C1c1ccccc1 (stereo not given) | 99.5% | 97% | 124% | 91.5% | 97% | 95.3% | 103% | 123% | 115% | 94%
4 | CCCCCCCNc1nc(C=O)ncc1-c1ccc(C(F)(F)F)cc1 | 84% | 102% | 103% | 110% | 96.5% | 89.8% | 97.6% | 107% | 90.1% | 81.6%
5 | O=C(Nc1cccc(-n2cc(-c3ccncc3)c(-c3ccc(O)c(Cl)c3)n2)c1)Nc1cccc(C(F)(F)F)c1 | -29.4% (active) | -49.9% (active) | 38.1% | 2.73% (active) | 4.94% (active) | -1.92% (active) | -6.21% (active) | -4.27% (active) | 11.4% | -23.6% (active)
6 | CC1(C)OC2=C(CC1Br)C(=O)C(=O)c1ccccc12 (stereo not given) | -28.1% (active) | -46.4% (active) | -80.5% (active) | -99.4% (active) | 77.8% | -80.2% (active) | -96.5% (active) | 8.65% (active) | -44.7% (active) | -45.4% (active)
7 | CCN(CC)CCCC(C)Nc1nc(-c2ccc(OC)cc2)nc2cc(Cl)ccc12 (stereo not given) | 55.2% | 76.1% | 65.8% | 68.7% | 91.4% | 44.3% | 69.6% | 70.4% | 71.3% | 60.2%
8 | CN(C)CCOc1nc2ccccc2c2c1-c1ccc(Cl)cc1C2=O | -23.4% (active) | 2.21% (active) | 18.3% | -6.28% (active) | 11.5% | -27.9% (active) | -21.4% (active) | -13.3% (active) | -6.87% (active) | 11.9%
9 | O=C1N=NC2=C1c1c3ccccc3c(O)n1CC2 | 101% | 101% | 103% | 106% | 100% | 117% | 127% | 147% | 105% | 103%
10 | O=C(Nc1ccc(OS(=O)(=O)c2ccccc2)cc1)C12CC3CC(CC(C3)C1)C2 | 18.8% | 63% | 68% | 58.9% | 74% | 75.1% | 63.9% | 63.1% | 52.5% | 27%
11 | O=C(Nc1cccc(-n2cc(-c3ccncc3)c(-c3ccc(O)c(Cl)c3)n2)c1)c1cc(C(F)(F)F)cc(C(F)(F)F)c1 | 28.8% | 42.9% | 75% | 53.9% | 87.7% | 71.8% | 35.7% | 60.2% | 58.5% | 25.6%
12 | O=C1NC(=O)c2ncccc21 | 99.3% | 100% | 107% | 113% | 101% | 107% | 113% | 124% | 106% | 102%
13 | N=c1c2c(-c3ccccc3)c(-c3ccccc3)n(Cc3ccccc3)c2ncn1CCCO | 18.7% | 32.5% | 55.6% | 35.7% | 70.7% | 8.33% (active) | 8.78% (active) | 46% | 42.9% | 65.9%
14 | CC/C(=C(/c1ccc(OCCN(C)C)cc1)c1ccc(OC(=O)CCC(=O)c2c(C)[nH]c(/C=C3\N=C(c4ccc[nH]4)C=C3OC)c2C)cc1)c1ccccc1 | -22.3% (active) | 22.8% | 65.3% | 37.4% | 63.5% | 27.6% | 33% | 8.4% (active) | 20.7% | 22.7%
15 | CCCC#CCN(CC)CC | 105% | 100% | 112% | 104% | 107% | 110% | 117% | 105% | 114% | 108%
16 | COc1cc2cc3c(nc2cc1OC)CCN3Cc1ccc(NC(=O)c2ccc(Cl)c(C(F)(F)F)c2)cc1 | 91.2% | 88.6% | 99.5% | 80.4% | 91.7% | 78.5% | 94.3% | 98.5% | 99.4% | 64.2%
17 | O=C1OCC2=C1C(c1cccc(Cl)c1)c1cc3c(cc1N2CCO)OCO3 (stereo not given) | 22.4% | 25.1% | 31.2% | 64.5% | 19.4% | 44% | -50.6% (active) | -5.17% (active) | -11% (active) | 62.6%
18 | CC(=O)N1C/C(=C/c2ccc(Cl)cc2)C(=O)/C(=C/c2ccc(Cl)cc2)C1 | -45.2% (active) | 4.95% (active) | 18.2% | 10.9% | -10.9% (active) | -55.7% (active) | -40.6% (active) | 14.5% | 10.4% | 30.1%
19 | C#Cc1ccc(-n2c(/C=C/c3ccc(O)cc3)nc3ncccc3c2=O)cc1 | 46.9% | 75.2% | 97.4% | 61% | 45.5% | 62.5% | 4.59% (active) | 64% | 55% | 67.4%
20 | O=C(N/N=C/c1ccccc1O)C(O)(c1ccccc1)c1ccccc1 | 62% | 60.1% | 73.9% | 26.7% | 66.9% | 43.7% | 8.52% (active) | 74% | 35.9% | 48.1%
21 | Cc1cc(N(CCCNc2ccnc3cc(Cl)ccc23)Cc2ccc3c(c2)OCO3)nc(N2CCCCC2)n1 | -49.5% (active) | -11.2% (active) | 4.69% (active) | -9.93% (active) | 31.3% | -51.1% (active) | -71.8% (active) | -32.4% (active) | 7.45% (active) | -37.3% (active)
22 | c1ccc2c(c1)oc1c3c(ccc12)NCCC3 | 93.8% | 98.2% | 102% | 94.3% | 107% | 98.6% | 103% | 109% | 97.7% | 59.9%
23 | COc1ccc2c(c1)N(CCO)C1=C(C(=O)OC1)C2c1ccccc1 (stereo not given) | 22% | 29.6% | 66.5% | 69.5% | 19.5% | 43.3% | -40.3% (active) | -5.25% (active) | -2.83% (active) | 37.6%
24 | CN(C)CCS(=O)(=O)CCN(C)C | 108% | 99.5% | 105% | 120% | 98.8% | 119% | 110% | 98.9% | 105% | 111%
25 | O=C1/C(=C\c2ccccc2)CN(C(=O)c2ccccc2F)C/C1=C\c1ccccc1 | -40.3% (active) | 10.6% | 64.9% | 28.8% | 36.6% | -11.2% (active) | -20.1% (active) | -10.1% (active) | 23.8% | 42.7%
26 | c1ccc(CNc2ncnc3scc(-c4cccs4)c23)nc1 | 40.9% | 63.1% | 99% | 41.2% | 85.1% | 63.6% | 52.8% | 79.7% | 58.8% | 47.3%
27 | COc1ccc(Nc2ccnc(NCCNc3ccnc4cc(Cl)ccc34)n2)cc1 | -22.9% (active) | 59.5% | 51.2% | 37.1% | 74.7% | 24.6% | 60.3% | 76.8% | 66.8% | 34.9%
